# Records with an inconclusive call do not appear. A call without a number means that no potency is given here. The source made the active and inactive calls. The call rests on the fitted dose curve; in most records, active means well fitted cell-killing curve with a large enough effect; inconclusive means small, poorly fitted or top-dose-only effect; inactive means flat fitted curve, though single readings scatter.
# Assay: qHTS of pediatric cancer cell lines to identify multiple opportunities for drug repurposing: Primary screen for Rh18 cells (AID 1347102); further: nearly all actives have a fitted effect of over 65% in size
# Conditions: Rh18 rhabdomyosarcoma viability, CellTiter-Glo luminescence, 48 h; series mostly up to 46 µM
# Description: Drug repurposing or repositioning has been offered as a strategy for drug development in oncology programs. This approach has special potential for childhood cancers and other rare or orphan diseases, where the expected return on new drug development has been a disincentive to pharmaceuticals.
# In this project we exploit the poly-pharmacology of drugs to discover new indications via phenotypic screening of a panel of 19 well-characterized cell lines derived from solid tumors seen in children and adolescents. The goal is to identify approved drugs with previously unrecognized anticancer properties that has the potential to reveal new mechanisms and biological processes involved in carcinogenesis or drug resistance. We employed a titration-based paradigm (quantitative high-throughput screening or qHTS), where all compounds were tested at multiple concentrations for their effect on cell viability. Concentration-response curves (CRCs) were derived directly from the primary screen, and both potency and efficacy values were used to identify compounds with robust bioactivity profiles. We screened the NIH Chemical Genomics Center (NCGC) Pharmaceutical Collection (NPC) and Mechanism Interrogation Plate (MIPE) small molecule collections of approved and investigational compounds against these cell lines; and measured metabolically active cells after 48 hours of compound treatment as a proxy for cell viability.
# Assay Submitter: Nathalia J. Martinez, National Center for Advancing Translational Sciences, National Institutes of Health, Rockville, MD, USA; email: natalia.martinez@nih.gov
# [1] Shen, M et al. Quantitative high-throughput phenotypic screening of pediatric cancer cell lines identifies multiple opportunities for drug repurposing. Oncotarget 2017 Dec 19;9(4):4758-4772. PMID 29435139.
# The cells were obtained from University of North Carolina (UNC), Pediatric Preclinical Testing Program (PPT), and Coriell Institute (CI).
# qHTS cell viability assay:
# Cells were assayed in growth media at a density of 500-1,000 cells/well. Five microliters of cells were dispensed into 1,536-well, white, solid-bottom, TC-treated plates (Greiner Bio One) using a multidrop dispenser and incubated at 37 degrees C, 5% CO2, under a humidified atmosphere for 5 hours. Twenty-three nanoliters of compounds and controls (neutral control DMSO or positive control bortezomib at final concentration of 2.3 µM) were subsequently transferred by Kalypsys pintool. For primary screens, the MIPE collection was tested at 11-point dilutions (final concentrations range from 0.78 nM to 46 µM) and the NPC collection at 8-point dilutions (final concentrations range from 0.59 nM to 46 µM). Compounds tested in follow-up screens were assayed at 11-point dilutions. Cells were incubated for 48 hours, followed by addition of 3 µL of CellTiter-Glo (Promega). After a 15 min incubation at room temperature, samples were analyzed for luminescence intensity using a ViewLux High-throughput CCD imager equipped with clear filters.
# Potency means the concentration at half of the fitted maximal effect.
row,Structure (SMILES),Potency
1,Cc1ccc(C2=Nc3ccc(Cl)cc3OC2)cc1,inactive
2,Nc1[nH]nc2nnc(-c3c(-c4ccccc4)nn4ccccc34)cc12,2.64 µM (active)
3,O=C(C=Cc1ccc(O)cc1)c1ccc(O)cc1O,inactive
4,CC1(C)C(N(O)C(=O)Nc2ccc(Cl)cc2)N(c2ccc(Cl)cc2)C(=O)N1CC(=O)NN=CC=Cc1ccc([N+](=O)[O-])o1 (stereo not given),20.9 µM (active)
5,CCC=CC[C@H]1C(=O)CC[C@@H]1CC(=O)OC,inactive
6,COc1cc([C@H]2Oc3cc([C@H]4Oc5cc(O)cc(O)c5C(=O)[C@H]4O)ccc3O[C@H]2CO)ccc1O,inactive
7,COc1ccc(-c2ccc3ncc4c(c3c2)n(-c2ccc(N3CCNCC3)c(C(F)(F)F)c2)c(=O)n4C)cn1,0.0418 µM (active)
8,CCNC(=O)c1noc(-c2cc(C(C)C)c(O)cc2O)c1-c1ccc(CN2CCOCC2)cc1,0.0935 µM (active)
9,CN1CC(=O)N2C(Cc3c([nH]c4ccccc34)[C@H]2c2ccc3c(c2)OCO3)C1=O (stereo not given in full),inactive
10,NS(=O)(=O)c1ccc(Nc2nc(OCC3CCCCC3)c3[nH]cnc3n2)cc1,inactive
11,CC(C)c1c(C(=O)Nc2ccccc2)c(-c2ccccc2)c(-c2ccc(F)cc2)n1CC[C@H](O)C[C@@H](O)CC(=O)O,20.9 µM (active)
12,Cc1csc(-c2nnc(Nc3ccc(Oc4ncccc4-c4ccnc(N)n4)cc3)c3ccccc23)c1,inactive
13,CCNC(=O)[C@H]1O[C@@H](n2cnc3c(N)nc(NCCc4ccc(CCC(=O)O)cc4)nc32)[C@H](O)[C@H]1O,inactive
14,COc1c(C)c2c(c(O)c1CC=C(C)CCC(=O)OCCN1CCOCC1)C(=O)OC2,inactive
15,CCCCC(C=O)NC(=O)C(CC(C)C)NC(=O)OCc1ccccc1 (stereo not given),inactive
16,CCN1C[C@H](C)n2c(c(O)c3c(=O)n(Cc4ccc(F)c(Cl)c4)nc(C(=O)NC)c32)C1=O,inactive
17,O=C1CCCC(=O)C1C(=O)c1ccc(C(F)(F)F)cc1[N+](=O)[O-],inactive
18,CC=C(C(=CC)c1ccc(O)cc1)c1ccc(O)cc1,inactive
19,C=C1[C@H](n2cnc3c(=O)[nH]c(N)nc32)C[C@H](O)[C@H]1CO,inactive
20,O=C(Nc1ccccc1)Nc1ccc(-c2ccc(C(=O)[C@H]3CCC[C@H]3C(=O)O)cc2)cc1,inactive

row,Structure (SMILES),Potency
1,C[C@H](CCC(=O)O)[C@H]1CC[C@H]2[C@H]3[C@@H](CC[C@]12C)[C@@]1(C)CC[C@@H](O)C[C@H]1C[C@@H]3O,inactive
2,CCCCC[C@H](O)C=C[C@H]1[C@H](O)CC(=O)[C@H]1CCCCCCC(=O)O,inactive
3,CC[C@H](C)C(=O)O[C@H]1C[C@H](O)C=C2C=C[C@H](C)[C@H](CC[C@@H](O)C[C@@H](O)CC(=O)O)[C@H]21,inactive
4,COc1c(C)c2c(c(O)c1CC=C(C)CCC(=O)O)C(=O)OC2,inactive
5,Cc1cccc(Nc2nc(N[C@@H]3CCCC[C@H]3N)ncc2C(N)=O)c1,20.9 µM (active)
6,c1ccc(CNc2nc(N3CCOc4ccccc43)nc3c2CCCC3)cc1,inactive
7,CCC(c1ccc(O)cc1)C(CC)c1ccc(O)cc1 (stereo not given),inactive
8,O=c1[nH]c(=O)n([C@H]2C[C@@H](O)[C@@H](CO)O2)cc1I,inactive
9,O=C(CC12CC3CC(CC(C3)C1)C2)Nc1cccc2nc(NCCNCCO)ccc12,inactive
10,Cn1cc(-c2ccc3nnc(Sc4ccc5ncccc5c4)n3n2)cn1,inactive
11,Cc1cnc(CNC(=O)c2c(=O)c3ccc(N4CCCN(C)CC4)nc3n3c2sc2ccccc23)cn1,inactive
12,CC(C)CNc1ccnc(NCc2csc(-c3ccccc3)n2)n1,23.5 µM (active)
13,COC(=O)N1CCN(Cc2cccc(NC(=O)Nc3ccc(C)nc3)c2F)CC1,inactive
14,CCCCCCCCCCCCCC(=O)N[C@H](CO)[C@H](O)c1ccc([N+](=O)[O-])cc1,inactive
15,COc1ccc(-c2cc3nccn3c(Nc3ncccc3C(N)=O)n2)cc1OC,inactive
16,Cc1cc(-c2ncc(CC(=O)Nc3ccc(-c4cnccn4)cn3)cc2C)ccn1,inactive
17,C[C@@H](O)[C@H]1C(=O)N2C(C(=O)OCOC(=O)C(C)(C)C)=C(SC3CN(C4=NCCS4)C3)[C@H](C)[C@H]12,inactive
18,CCCCCCCCCCCCCCCC(=O)O[C@H]1[C@@H](O)[C@@H](O)[C@@H]([C@H](NC(=O)[C@@H]2C[C@@H](CCC)CN2C)[C@H](C)Cl)O[C@@H]1SC,inactive
19,CC[C@H]1OC(=O)[C@H](C)[C@@H](O[C@H]2C[C@@](C)(OC)[C@@H](O)[C@H](C)O2)[C@H](C)[C@@H](O[C@@H]2O[C@H](C)C[C@H](N(C)C)[C@H]2O)[C@](C)(O)C[C@H](C)C(=NOCOCCOC)[C@H](C)[C@@H](O)[C@]1(C)O,inactive
20,CN(C)S(=O)(=O)c1ccc2c(c1)C(=Cc1cc3c([nH]1)CCCC3)C(=O)N2,inactive

# From PubChem BioAssay (NCATS)
